# Measured values: PubChem BioAssay (NCATS)
# Where “and” joins values, the source holds several entries; their conditions need not be identical. Equal entries are not always repeated. Inconclusive results are not listed. Some compounds were tested as several samples or in several runs, with calls that do not always agree. Calls of active or inactive are those of the source. Calls follow the shape of the dose curve; as a rule, active = well fitted inhibition curve with a large enough effect; inconclusive = small, poorly fitted or top-dose-only effect; inactive = flat fitted curve, though single readings scatter.
# Assay: Drug repurposing screens with cells derived from glioblastoma tumor samples (AID 1345199); also: nearly all actives have a fitted effect of over 40% in size
# Details: GBM patient neurospheres viability, ATP luminescence, 48 h; at 45.9 µM (top of the series); tumour line B
# Outline: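 Primary testing used CD133+ neurospheres from four GBM patients, seven concentrations, 48 h exposure and ATP-based viability; confirmation added three slower-growing patient lines.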
# % is scaled to controls: 0 for no effect and ±100 for the full control effect; potency is read from the fitted curve at half-maximal effect.
row,Compound,"activity, negative = cell killing"
1,CC(NC(C)(C)C)C(=O)c1cccc(Cl)c1 (stereo not given),-9.74% (inactive)
2,COP(=S)(OC)SCN1C(=O)c2ccccc2C1=O,-19.8% (inactive)
3,CC(C)(C)c1ccc(O)cc1,-7.29% (inactive)
4,CC(C)NC(C)C,6.4% (inactive)
5,O=C(O)CCCc1ccc(N(CCCl)CCCl)cc1,-11.3% (inactive)
6,CCc1cc2c(s1)-n1c(C)nnc1CN=C2c1ccccc1Cl,-22.1% (inactive)
7,NC(=O)c1cc([N+](=O)[O-])cc([N+](=O)[O-])c1,-14% (inactive)
8,NNc1ccccc1,-3.46% (inactive)
9,C[C@]12CCC(=O)C=C1CC[C@@H]1[C@@H]2CC[C@@]2(C)[C@H]1CC[C@]2(C)O,-4.4% (inactive) and -14.4% (inactive)
10,Nc1ccccc1,-4.34% (inactive)
11,CNCC(=O)c1ccc(O)c(O)c1,-11.2% (inactive)
12,CN1C(=O)CCS(=O)(=O)C1c1ccc(Cl)cc1 (stereo not given),-12.1% (inactive) and -22.6% (inactive)
13,C[C@]12CC[C@@H]3c4ccc(OC(=O)N(CCCl)CCCl)cc4CC[C@H]3[C@@H]1CC[C@@H]2OP(=O)(O)O,-5.05% (inactive)
14,O=C1CN=C(c2ccccc2)c2cc([N+](=O)[O-])ccc2N1,-7.18% (inactive)
15,CCC1(c2ccc(N)cc2)CCC(=O)NC1=O (stereo not given),-18.5% (inactive)
16,Nc1nc(N)nc(NC2CC2)n1,-5.44% (inactive)
17,NCCc1ccc(O)cc1,-7.62% (inactive)
18,C=CCN1C[C@H](C)N([C@H](c2ccc(C(=O)N(CC)CC)cc2)c2cccc(OC)c2)C[C@H]1C,-27.6% (inactive)
19,[N-]=[N+]=CC(=O)OC[C@H](N)C(=O)O,-23.8% (inactive)
20,CC(C)N(CCC(C(N)=O)(c1ccccc1)c1ccccn1)C(C)C (stereo not given),-20.9% (inactive)
21,CC(C)c1cccc(C(C)C)c1O,6.49% (inactive)
22,O=C1c2ccccc2C(=O)c2ccccc21,4.04% (inactive)

# Same assay, conditions: GBM patient neurospheres viability, ATP luminescence, 48 h; at 45.9 µM (top of the series); tumour line D
row,Compound,"activity, negative = cell killing"
1,CC(NC(C)(C)C)C(=O)c1cccc(Cl)c1 (stereo not given),3.9% (inactive)
2,COP(=S)(OC)SCN1C(=O)c2ccccc2C1=O,-8.89% (inactive)
3,CC(C)(C)c1ccc(O)cc1,7.61% (inactive)
4,CC(C)NC(C)C,4.87% (inactive)
5,O=C(O)CCCc1ccc(N(CCCl)CCCl)cc1,-13.2% (inactive)
6,CCc1cc2c(s1)-n1c(C)nnc1CN=C2c1ccccc1Cl,-8.05% (inactive)
7,NC(=O)c1cc([N+](=O)[O-])cc([N+](=O)[O-])c1,-22.7% (inactive)
8,NNc1ccccc1,-1.72% (inactive)
9,C[C@]12CCC(=O)C=C1CC[C@@H]1[C@@H]2CC[C@@]2(C)[C@H]1CC[C@]2(C)O,-24.9% (inactive) and -19.8% (inactive)
10,Nc1ccccc1,-2.5% (inactive)
11,CNCC(=O)c1ccc(O)c(O)c1,-3.6% (inactive)
12,CN1C(=O)CCS(=O)(=O)C1c1ccc(Cl)cc1 (stereo not given),-13.6% (inactive) and -16.2% (inactive)
13,C[C@]12CC[C@@H]3c4ccc(OC(=O)N(CCCl)CCCl)cc4CC[C@H]3[C@@H]1CC[C@@H]2OP(=O)(O)O,-6.53% (inactive)
14,O=C1CN=C(c2ccccc2)c2cc([N+](=O)[O-])ccc2N1,-17.8% (inactive)
15,CCC1(c2ccc(N)cc2)CCC(=O)NC1=O (stereo not given),-18.3% (inactive)
16,Nc1nc(N)nc(NC2CC2)n1,-12.5% (inactive)
17,NCCc1ccc(O)cc1,3.08% (inactive)
18,[N-]=[N+]=CC(=O)OC[C@H](N)C(=O)O,-9.43% (inactive)
19,CC(C)N(CCC(C(N)=O)(c1ccccc1)c1ccccn1)C(C)C (stereo not given),4.58% (inactive)
20,CC(C)c1cccc(C(C)C)c1O,2.93% (inactive)
21,O=C1c2ccccc2C(=O)c2ccccc21,-17.8% (inactive)

# Same assay, conditions: GBM patient neurospheres viability, ATP luminescence, 48 h; at 46 µM (top of the series); tumour line A
row,Compound,"activity, negative = cell killing"
1,CC(C)(C)c1ccc(O)cc1,-21% (inactive)
2,CC(C)NC(C)C,1.87% (inactive)
3,NNc1ccccc1,-20.5% (inactive)
4,Nc1ccccc1,-28.7% (inactive)
5,CN1C(=O)CCS(=O)(=O)C1c1ccc(Cl)cc1 (stereo not given),-23.1% (inactive) and -4.54% (inactive)
6,NCCc1ccc(O)cc1,-19.3% (inactive)
7,[N-]=[N+]=CC(=O)OC[C@H](N)C(=O)O,-24.5% (inactive)
8,CC(C)c1cccc(C(C)C)c1O,-26.1% (inactive)

# Same assay, conditions: GBM patient neurospheres viability, ATP luminescence, 48 h; at 91.6 µM (top of the series); tumour line B
row,Compound,"activity, negative = cell killing"
1,CC(Cc1ccccc1)NCCn1cnc2c1c(=O)n(C)c(=O)n2C (stereo not given),-19.2% (inactive)
2,COc1cc(OC)c(OC)cc1C=O,-6.05% (inactive)
3,COc1ccc2c3c1O[C@H]1[C@H](O)CC[C@H]4[C@@H](C2)N(C)CC[C@@]341,-15.1% (inactive)

# Same assay, conditions: GBM patient neurospheres viability, ATP luminescence, 48 h; tumour line A
row,Compound,Potency
1,CN1CC[C@]23c4c5ccc(O)c4O[C@H]2[C@@H](O)C=C[C@H]3[C@H]1C5,20 µM (active)
2,C[C@]12CCC(=O)C=C1CC[C@@H]1[C@@H]2CC[C@@]2(C)[C@H]1CC[C@]2(C)O,12.6 µM (active) and 20 µM (active)
3,CC(Cc1ccccc1)NCCn1cnc2c1c(=O)n(C)c(=O)n2C (stereo not given),31.6 µM (active)
4,O=C(CCCN1CCC2(CC1)C(=O)NCN2c1ccccc1)c1ccc(F)cc1,2.24 µM (active)
5,C=CCN1C[C@H](C)N([C@H](c2ccc(C(=O)N(CC)CC)cc2)c2cccc(OC)c2)C[C@H]1C,7.08 µM (active)
6,CN1CCC(O)(c2ccc(F)cc2)C(C(=O)c2ccc(F)cc2)C1 (stereo not given),12.6 µM (active)
